“And” between values parts separate entries of the source, which are not always exact repeats. Equal values may be shown once. Values without a mark were called inactive. Results filed as inconclusive are left out. A call without a number means that no potency is given here. The source made the active and inactive calls. Unless noted, the call rests on the fitted dose curve; in most records, active means well fitted curve in the direction sought with a large enough effect in the repeat runs; inconclusive means weak or mixed curves; inactive means no such curve, though single readings can be large; an effect the other way counts as inactive or inconclusive.
Columns and labels:
[1] = qHTS assay for small molecule agonists of the p53 signaling pathway (AID 651631; calls by dose curve; further: nearly all actives have a fitted effect of over 15% in size; further: potency means the concentration at half of the fitted maximal effect)
Summary of the method: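 HCT-116 cells carrying a beta-lactamase reporter under p53 response elements were dosed with compound for 16 h at 37 °C. LiveBLAzer B/G FRET substrate was then added for 2 h at room temperature, and fluorescence intensity was read to detect pathway agonism.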

[2] = qHTS assay for small molecule agonists of the p53 signaling pathway - cell viability (AID 651633; calls by dose curve; further: nearly all actives have a fitted effect of over 30% in size; further: potency means the concentration at half of the fitted maximal effect)
Summary of the method: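 p53RE-bla cells were treated with compound for 16 hours at 37 C. Cytotoxicity was then measured as CellTiter-Glo luminescence after 30 min at room temperature.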

[3] = qHTS assay for small molecules that induce genotoxicity in human embryonic kidney cells expressing luciferase-tagged ATAD5 - cell viability (AID 651634; calls by dose curve; further: nearly all actives have a fitted effect of over 25% in size; further: potency means the concentration at half of the fitted maximal effect)
Summary of the method: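 Cells (HEK293T, luciferase-tagged ATAD5) are seeded at 2,000 per well, dosed with compound or DMSO vehicle, and incubated 15.5 hr at 37C and 5% CO2. CellTiter-Fluor is added for 30 min before fluorescence is measured.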

[4] = qHTS assay for small molecule disruptors of the mitochondrial membrane potential - cell viability (AID 720634; calls by dose curve; further: nearly all actives have a fitted effect of over 20% in size; further: potency means the concentration at half of the fitted maximal effect)
Summary of the method: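 Cytotoxicity was measured by ATP quantitation in HepG2 wells that had first been treated with compound for 1 hr and stained with m-MPI dye; CellTiter-Glo incubation was 30 min at room temperature.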

[5] = qHTS assay to test for compound auto fluorescence at 590 nm (red) in HepG2 cells (AID 720674)
Summary of the method: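 Fluorescence at 590 nm emission following 540 nm excitation was recorded from HepG2 wells one hour after compound transfer, with DMSO-only wells as vehicle and Rose Bengal sodium equivalency as the scale.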

[6] = qHTS assay to test for compound auto fluorescence at 535 nm (green) in HepG2 cells (AID 720675)
[7] = qHTS assay to test for compound auto fluorescence at 460 nm (blue) in HEK293 cells (AID 720678)
Summary of the method: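 Blue read-out at excitation 405 nm and emission 460 nm follows overnight compound exposure of HEK293 cells at 37C in 5% CO2. Activity is given as auto fluorescence equivalency to triamterene.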

[8] = qHTS assay to test for compound auto fluorescence at 590 nm (red) in HEK293 cells (AID 720679)
Summary of the method: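 Red channel, Ex/Em 540/590nm; signal expressed as equivalency to Rose Bengal sodium. HEK293, 2,000 cells/well, 10% dialyzed FBS; 23 nL compound pinned after 4-5 hr attachment; overnight 37C/5% CO2 before reading.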

[9] = qHTS assay to test for compound auto fluorescence at 535 nm (green) in HEK293 cells (AID 720680)
[10] = qHTS assay to test for compound auto fluorescence at 460 nm (blue) in HEK293 cell free culture (AID 720681)
Summary of the method: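 Compounds were added to cell-free DMEM with 10% FBS and fluorescence read directly. The blue channel used 405 nm excitation and 460 nm emission, with triamterene as the reference fluorophore.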

[11] = qHTS assay to test for compound auto fluorescence at 535 nm (green) in HEK293 cell free culture (AID 720682)
Summary of the method: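 Green-label autofluorescence (485 nm excitation, 535 nm emission) measured on compound added to cell-free culture medium (DMEM, 10% FBS). Output is expressed relative to fluorescein.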

[12] = qHTS assay to test for compound auto fluorescence at 590 nm (red) in HEK293 cell free culture (AID 720683)
Summary of the method: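 Cell-free wells of DMEM with 10% FBS received compound, and intrinsic fluorescence was read at excitation/emission 540/590 nm. Values expressed as equivalence to Rose Bengal sodium.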

[13] = qHTS assay to test for compound auto fluorescence at 590 nm (red) in HepG2 cell free culture (AID 720684)
Summary of the method: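 Rose Bengal sodium served as the reference for red signal. Test compounds were dispensed into serum-containing MEM (10% FBS) without cells, and plates were read at 540/590 nm.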

[14] = qHTS assay to test for compound auto fluorescence at 460 nm (blue) in HepG2 cell free culture (AID 720685)
Summary of the method: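 Cell-free plates of MEM plus 10% FBS received 23 nL compound or DMSO vehicle; blue-channel (405/460 nm) intensity scored against triamterene as reference fluorophore.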

[15] = qHTS assay to test for compound auto fluorescence at 535 nm (green) in HepG2 cell free culture (AID 720686)
[16] = qHTS assay to test for compound auto fluorescence at 460 nm (blue) in HepG2 cells (AID 720687)
Summary of the method: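 HepG2 cells in MEM with 10% FBS, attached overnight at 37 C, were exposed to compound or DMSO for 1 hr at 37 C, 5% CO2. Blue fluorescence was read at 405/460 nm, with triamterene as reference fluorophore.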

[17] = target: Glucocorticoid receptor (Homo sapiens) (UniProt P04150); test: qHTS assay to identify small molecule agonists of the glucocorticoid receptor (GR) signaling pathway (AID 720691; active means well fitted activation curve with a large enough effect in the signal ratio in the repeat runs, not every such curve was filed as active; the % refers to the signal ratio)
Summary of the method: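 Steps: seed GR-bla HeLa cells, incubate 4 h at 37 C/5% CO2; pin-transfer DMSO-dissolved compounds; incubate 18 h at 37 C; add LiveBLAzer B/G FRET substrate; after 2 h at room temperature, measure fluorescence.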

[18] = qHTS assay for small molecules that induce genotoxicity in human embryonic kidney cells expressing luciferase-tagged ATAD5 (AID 651632); further: nearly all actives have a fitted effect of over 15% in size; further: potency means the concentration at half of the fitted maximal effect
Summary of the method: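 Cells were seeded at 2,000 per well, dosed with compound, and incubated 16 hr at 37C in 5% CO2. Luciferase activity was then quantified after a 30 min room-temperature incubation with Amplite.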

[19] = qHTS assay for small molecule disruptors of the mitochondrial membrane potential (AID 720635); further: potency means the concentration at half of the fitted maximal effect
Summary of the method: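 HepG2 cells exposed to compound 1 hr at 37C, then Mito-MPS dye 30 min. Ratio read of aggregate (540/590 nm) versus monomer (490/535 nm) fluorescence.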

[20] = target: Glucocorticoid receptor (Homo sapiens) (UniProt P04150); test: qHTS assay to identify small molecule antagonists of the glucocorticoid receptor (GR) signaling pathway (AID 720692; active means well fitted inhibition curve with a large enough effect in the signal ratio in the repeat runs, not every such curve was filed as active; the % refers to the signal ratio; further: potency means the concentration at half of the fitted maximal effect)
Summary of the method: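 Antagonism was scored as loss of dexamethasone-driven (5 nM final) reporter signal in HeLa cells bearing a glucocorticoid response element–beta-lactamase construct, after 18 h compound exposure at 37 C and 2 h FRET substrate loading.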

Sequence of Glucocorticoid receptor (Homo sapiens) (P04150 whole entry, looked up): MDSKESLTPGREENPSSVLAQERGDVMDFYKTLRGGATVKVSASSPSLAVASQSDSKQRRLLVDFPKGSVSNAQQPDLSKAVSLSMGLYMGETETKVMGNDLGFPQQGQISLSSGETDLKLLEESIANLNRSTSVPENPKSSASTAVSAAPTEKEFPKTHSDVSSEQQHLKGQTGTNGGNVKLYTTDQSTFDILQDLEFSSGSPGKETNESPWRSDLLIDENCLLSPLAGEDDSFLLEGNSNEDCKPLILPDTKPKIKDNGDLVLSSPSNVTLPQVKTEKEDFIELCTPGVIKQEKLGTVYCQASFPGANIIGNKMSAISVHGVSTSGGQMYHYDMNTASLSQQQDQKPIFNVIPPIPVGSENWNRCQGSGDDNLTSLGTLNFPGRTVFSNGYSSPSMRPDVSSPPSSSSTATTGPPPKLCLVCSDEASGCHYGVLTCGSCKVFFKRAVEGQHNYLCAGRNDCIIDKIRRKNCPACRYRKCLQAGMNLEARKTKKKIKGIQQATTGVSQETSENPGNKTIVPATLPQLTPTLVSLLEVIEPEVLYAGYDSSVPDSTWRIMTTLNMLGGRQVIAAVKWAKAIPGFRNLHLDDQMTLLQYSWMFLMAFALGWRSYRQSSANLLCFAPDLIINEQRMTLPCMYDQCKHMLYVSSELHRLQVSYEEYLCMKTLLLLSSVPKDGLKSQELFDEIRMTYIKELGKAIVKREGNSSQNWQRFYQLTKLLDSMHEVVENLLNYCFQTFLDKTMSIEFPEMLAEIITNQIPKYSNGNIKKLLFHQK

SMILES	Potency [1]	Potency [2]	Potency [3]	Potency [4]	outcome [5]	outcome [6]	Potency [7]	outcome [8]	outcome [9]	Potency [10]	outcome [11]	outcome [12]	outcome [13]	Potency [14]	outcome [15]	Potency [16]	Potency [17]	Potency [18]	Potency [19]	Potency [20]
BrC(Br)Br	inactive	inactive	inactive	inactive	inactive	inactive	inactive	inactive	inactive	inactive	inactive	inactive	inactive	inactive	inactive	inactive	inactive	–	–	–
CS(=O)(=O)c1ccc(C(=O)C2C(=O)CCCC2=O)c([N+](=O)[O-])c1	–	inactive	inactive	inactive	inactive	inactive	inactive	inactive	inactive	inactive	inactive	inactive	inactive	inactive	inactive	inactive	inactive	inactive	6.98 µM (active)	–
CC(C)Oc1cccc(NC(=O)c2ccccc2C(F)(F)F)c1	–	inactive	inactive	30.6 µM (active)	inactive	inactive	inactive	inactive	inactive	inactive	inactive	inactive	inactive	inactive	inactive	inactive	inactive	inactive	17.2 µM (active)	–
CC(C)(C)c1ccc(CSc2cnn(C(C)(C)C)c(=O)c2Cl)cc1	–	inactive	inactive	24.3 µM (active)	inactive	inactive	inactive	inactive	inactive	inactive	inactive	inactive	inactive	inactive	inactive	inactive	inactive	inactive	7.7 µM (active)	–
O=[N+]([O-])c1ccc2ccc3cccc4ccc1c2c34	–	inactive	inactive	inactive	inactive	inactive	inactive	inactive	inactive	inactive	inactive	inactive	inactive	inactive	inactive	inactive	–	48.5 µM (active)	1.22 µM (active)	–
O=C(CCl)C(Cl)Cl	13.8 µM (active)	inactive	–	49 µM (active)	inactive	inactive	inactive	inactive	inactive	inactive	inactive	–	inactive	inactive	inactive	inactive	–	inactive	61.7 µM (active)	35 µM (active)
O=C(CCCN1CCC2(CC1)C(=O)NCN2c1ccccc1)c1ccc(F)cc1	–	inactive	inactive	inactive	inactive	inactive	inactive	inactive	inactive	inactive	inactive	inactive	inactive	inactive	inactive	inactive	inactive	inactive	3.35 µM (active)	inactive
CC[C@H]1C[C@@H]2C[C@H]3c4[nH]c5ccc(OC)cc5c4CCN(C2)[C@@H]13	–	inactive	inactive	inactive	inactive	inactive	inactive	inactive	inactive	inactive	inactive	inactive	inactive	inactive	inactive	inactive	–	inactive	–	–
CCC[CH2][Sn]([CH2]CCC)([CH2]CCC)[O]C(=O)c1ccccc1	–	0.611 µM (active)	1.22 µM (active)	2.17 µM (active)	inactive	inactive	inactive	inactive	inactive	inactive	inactive	–	inactive	inactive	inactive	inactive	–	inactive	0.077 µM (active)	–
CN(C)C1CSSSC1	–	inactive	inactive	inactive	inactive	inactive	inactive	inactive	inactive	inactive	inactive	inactive	inactive	inactive	inactive	inactive	inactive	inactive	–	–
COC12CC[C@@]3(C[C@@H]1C(C)(O)C(C)(C)C)[C@H]1Cc4ccc(O)c5c4[C@@]3(CCN1CC1CC1)[C@H]2O5 (some centres undefined)	–	54.1 µM (active)	60.7 µM (active)	54.1 µM (active)	inactive	inactive	inactive	–	inactive	inactive	inactive	–	inactive	inactive	inactive	inactive	–	inactive	19.2 µM (active)	–
O=c1[nH]c2ccccc2n1C1CCN(CCCC(c2ccc(F)cc2)c2ccc(F)cc2)CC1	–	23.7 µM (active) and 61.1 µM (active)	29.8 µM (active) and 54.5 µM (active)	–	inactive	inactive	inactive	–	inactive	inactive	inactive	inactive	inactive	inactive	inactive	inactive	–	inactive	–	–
CCN(CC)C(=S)[S-].CCN(CC)C(=S)[S-].[Zn+2]	–	4.29 µM (active)	–	inactive	inactive	inactive	inactive	inactive	inactive	inactive	inactive	inactive	inactive	inactive	inactive	inactive	–	5.4 µM (active)	3.41 µM (active)	–
ClC1=C(Cl)C2(Cl)C3C(Cl)C=CC3C1(Cl)C2(Cl)Cl (centres undefined)	–	68.9 µM (active) and 54.5 µM (active)	inactive	inactive	inactive	inactive	inactive	–	inactive	inactive	inactive	inactive	inactive	inactive	inactive	inactive	–	inactive	27.4 µM (active) and 54.5 µM (active)	–
